Laboratory results taken from PubChem BioAssay AID1376 (SRMLSC, 2008).
The campaign covered roughly 220,000 compounds. About 530 (0.24%) were called active. Only a selection was taken, and actives are over-represented in it overall. Results with a measured potency or affinity are listed apart. A number with no mark means an inactive call. Cut-off read from the data, not from the text of the source: active = inhibition above about 13%; inconclusive = no clear call, values can overlap the other calls; inactive = below that.

biological target: Bifunctional protein GlmU (Mycobacterium tuberculosis (strain ATCC 25618 / H37Rv)) (UniProt P9WMN3); assay: inhibition of mycobacterial GlmU enzyme – biochemical, glucosamine-1-phosphate acetyltransferase (AID 1376);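 note: 0% = complete reaction with vehicle and 100% = reaction without substrate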; conditions: M. tuberculosis GlmU acetyltransferase enzyme assay; hits give high values;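 tested at 30 µM in the primary screen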
Sequence (P9WMN3 whole entry, looked up): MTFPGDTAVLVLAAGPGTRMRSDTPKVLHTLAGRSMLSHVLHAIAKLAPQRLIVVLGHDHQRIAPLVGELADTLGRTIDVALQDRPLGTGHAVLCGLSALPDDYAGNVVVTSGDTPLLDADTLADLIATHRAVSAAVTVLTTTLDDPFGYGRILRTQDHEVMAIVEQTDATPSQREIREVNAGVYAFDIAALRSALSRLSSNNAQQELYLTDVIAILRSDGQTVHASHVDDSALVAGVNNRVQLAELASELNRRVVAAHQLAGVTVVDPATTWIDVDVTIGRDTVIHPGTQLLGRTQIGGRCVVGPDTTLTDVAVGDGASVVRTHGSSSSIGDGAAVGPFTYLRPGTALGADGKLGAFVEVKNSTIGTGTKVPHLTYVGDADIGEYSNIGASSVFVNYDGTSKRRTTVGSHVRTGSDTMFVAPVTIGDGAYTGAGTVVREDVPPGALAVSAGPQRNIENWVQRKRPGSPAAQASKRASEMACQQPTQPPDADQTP

Structure (SMILES)	inhibition
Cc1ccc(S(=O)(=O)C(C#N)c2nc3ccccc3nc2OCCO)cc1 (configuration not stated)	2.66%
Clc1ccc(CSc2nnc(Cn3cnc4ccccc43)o2)cc1	15% (active)
COc1ccc(/C=C/C(=O)C2CC2)cc1COc1cccc(C)c1C	1.77%
O=c1c2ccccc2n(Cc2ccccc2F)c(=O)n1Cc1ccccc1F	4.63%
CC12CCC(C(=O)NNc3ccccc3)(OC1=O)C2(C)C (configuration not stated)	-5.23%
CCOP(=O)(C1=C(O)C(=O)C(C(C)(C)C)=CC1=O)c1ccccc1 (configuration not stated)	19.3% (active)
O=C(/C=C/c1ccco1)NC(=S)Nc1cc(-c2nc3ccccc3s2)ccc1Cl	13% (active)
NC(=O)c1c(NC(NC(=O)c2ccco2)C(=O)c2ccc(Cl)cc2)sc2c1CCCC2 (configuration not stated)	2%
COc1ccc(C(=O)NC(=S)Nc2ccc(N3CCCC3)cc2)cc1	-3.46%
COc1cc(/C=C2\CC/C(=C\c3cc(OC)c(O)c(OC)c3)C2=O)cc(OC)c1O	14.3% (active)
Cc1ccsc1/C=N/NC(=S)NCc1ccccc1	0.62%
N#Cc1cccc(-n2nnnc2-c2ccc3c(c2)OCO3)c1	0.01%
CCN(CC)c1ccc(/C=c2\sc3nc4ccccc4n3c2=O)c(O)c1	-2.52%
Cc1csc(N/N=C/c2ccc(O)c([N+](=O)[O-])c2)n1	13.8% (active)
COc1ccc(N/C=C2/Sc3ccccc3NC2=O)cc1	0.09%
NC(=O)c1ccccc1NC(=O)CS(=O)(=O)Cc1ccccc1	14.6% (active)
O=C1CC(N2CCN(Cc3ccc(Cl)cc3)CC2)C(=O)N1CCc1ccccc1 (configuration not stated)	-4.79%
COc1cc(C(=O)Oc2ccc3c(c2)OCC3=O)cc(OC)c1OC	1.2%
COc1ccc(OC)c(NC=C2C(=O)OC3(CCCCC3)OC2=O)c1	2.73%

Structure (SMILES)	inhibition
CC1CC(=O)c2c(cc3c(-c4c(O)cc(O)c5c(O)c6c(cc45)OC(C)CC6=O)c(O)cc(O)c3c2O)O1 (configuration not stated)	18.9%
COC(=O)c1oc2c(c1C)C1(CCC2)SCCS1	-1.66%
O=C(CCC(=O)c1cccs1)Nc1nnc(C2CC2)s1	2.51%
O=C(COC(=O)c1c[nH]c(=O)[nH]c1=O)Nc1ccccc1	-4.87%
COc1ccc(S(=O)(=O)N2CCCN(S(=O)(=O)c3ccc(OC)cc3C)CC2)c(C)c1	4.67%
N#Cc1ccc2ccn(CC(=O)NC3CCCCCC3)c2c1	6.23%
CCOc1c(C#N)c(C#N)c2nc(C)cc(C)n12	-3.28%
Cc1[nH]n(-c2ccccc2)c(=O)c1CCO	-5.63%
CC1(C)CC(=O)C2=C(C1)NC(=O)C21C(C(=O)OC(C)(C)C)=C(N)Oc2ccc(Br)cc21 (configuration not stated)	4.2%
CCc1ccc(C(=O)CN2CCSC2=N)cc1	-4.03%
COc1ccccc1C1=NNC(=NCc2ccccc2)SC1	-1.42%
Cc1ccc(N(CC(=O)N/N=C/c2cc(C)n(-c3ccccc3)c2C)S(C)(=O)=O)c(C)c1	1.57%
Nn1c(Cc2ccc(F)cc2)n[nH]c1=S	-2.75%
COc1cccc(C2C3=C(Nc4[nH]n(-c5ccccc5)c(=O)c42)c2ccccc2C3=O)c1 (configuration not stated)	-1.89%
Cc1cccc(-n2c(-c3ccoc3C)n[nH]c2=S)c1	11.9%
N#C/C(=C/c1ccncc1)c1nc2ccccc2s1	-6.23%
CN(Cc1cnn(C)c1)S(=O)(=O)c1cccc([N+](=O)[O-])c1	2.06%
CCOC(=O)C1=C2NC(=O)c3ccccc3N2C(=O)C1	13.7% (active)
CCOC(=O)C1=C(N)OC2=C(C(=O)CCC2)C12C(=O)N1c3c(ccc(C)c32)C(C)=CC1(C)C (configuration not stated)	14.7% (active)

Structure (SMILES)	inhibition
C=CCOc1ccc(C2C(C(=O)c3cccs3)=C(O)C(=O)N2c2nnc(C)s2)cc1 (configuration not stated)	15% (active)
CC(=O)N1N=C(c2cccs2)CC1c1cccs1 (configuration not stated)	-7.39%
Cc1ccc(C(=O)COC(=O)CNC(=O)C(c2ccccc2)c2ccccc2)cc1[N+](=O)[O-]	30.6% (active)
Cc1nnc(SCC(=O)N(C)CC(=O)Nc2ccc(F)cc2)n1Cc1ccccc1	-4.08%
CN(C)CC(C)(C)CN=Cc1c(O)[nH]c2ccccc12	-4.17%
N#Cc1c(Nc2ccccc2Cl)s[nH]c1=O	0.08%
COc1cc(/C=C(\C#N)c2nc3ccc(C)cc3[nH]2)c([N+](=O)[O-])cc1OC	2.93%
Nc1cc(C(=O)O)c(N)c2c1C(=O)c1ccccc1C2=O	12.9% (active)
COc1cc(/C=C2/C(=N)N3C=CSC3=NC2=O)ccc1OCCCOc1ccccc1C	-3.86%
CCc1ccc(N2CCN(C(=O)N3CCOCC3)CC2)cc1	-4.7%
CC/C(=N/NS(=O)(=O)c1ccc(Cl)cc1)c1ccc(O)cc1	2.54%
Cc1ccc(-n2c(C)nc3c(cnn3-c3ccc(F)cc3)c2=O)cc1C	-3.89%
CC(C)(C)NC(=O)NC(=O)COC(=O)c1ccc2c(c1)S(=O)(=O)N=C1CCCCCN12	-5.9%
CN1C(=O)C(=Cc2ccc(Sc3ccccc3)o2)C(=O)N(C)C1=O	-2.7%
COc1ccc(N)c2c1C(=O)c1ccccc1C2=O	11.8%
Nc1nc2ccccc2cc1S(=O)(=O)c1ccccc1	-5.35%
Cn1cc(/C=N/NC(=O)c2ccc(C#N)cc2F)c2ccccc21	1.51%
CCC(C)N(CCNC(=O)CC1Oc2ccc(C)cc2NC1=O)C1CCCCC1 (configuration not stated)	4.05%
COc1ccccc1NC(=O)Cn1c(CN2CCCCC2)nc2ccccc2c1=O	0.52%
